Screening data (PubChem)
POLI inh: DNA polymerase iota (human) inhibition; Pol iota fluorescent replication assay, 10 min; AID 588590; 1% of 390,000 active; Q9UNA4; Potency, µM (highest dose often 115 µM), actives largely listed as inhibitors
Target sequence (Q9UNA4 whole entry, looked up): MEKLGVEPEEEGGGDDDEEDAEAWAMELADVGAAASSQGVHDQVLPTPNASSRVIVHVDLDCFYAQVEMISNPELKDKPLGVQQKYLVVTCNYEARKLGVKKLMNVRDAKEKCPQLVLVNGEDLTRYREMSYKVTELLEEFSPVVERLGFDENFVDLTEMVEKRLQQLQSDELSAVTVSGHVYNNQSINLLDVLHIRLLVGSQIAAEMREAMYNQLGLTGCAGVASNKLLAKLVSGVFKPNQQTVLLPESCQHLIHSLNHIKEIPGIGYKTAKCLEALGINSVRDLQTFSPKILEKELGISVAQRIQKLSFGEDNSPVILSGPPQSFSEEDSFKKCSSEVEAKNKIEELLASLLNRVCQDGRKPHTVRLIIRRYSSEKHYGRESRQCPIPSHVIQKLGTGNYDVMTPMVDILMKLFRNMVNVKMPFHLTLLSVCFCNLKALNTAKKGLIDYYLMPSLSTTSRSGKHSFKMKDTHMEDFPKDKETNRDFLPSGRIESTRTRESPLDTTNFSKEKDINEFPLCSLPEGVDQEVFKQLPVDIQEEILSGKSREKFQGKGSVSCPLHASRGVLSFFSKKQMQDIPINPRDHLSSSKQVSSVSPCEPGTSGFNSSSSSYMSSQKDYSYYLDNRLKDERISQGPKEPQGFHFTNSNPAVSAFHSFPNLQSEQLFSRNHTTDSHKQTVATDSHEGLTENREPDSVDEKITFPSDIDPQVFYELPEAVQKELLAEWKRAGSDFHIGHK
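Pol iota at 10 nM preincubated 15 min with compounds at room temperature; reaction started with fluorescent substrate, 50 nM final. Fluorescence read kinetically at 0 and 10 min; buffer-only wells as negative control.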
Pol eta inh-1: DNA polymerase eta (human) inhibition; Q9Y253; recombinant Pol eta, fluorescent DNA replication assay; Potency, µM (titrated, usually from 114 µM), actives largely listed as inhibitors; 1.2% of 390,000 active; AID 588591
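Pol eta at 10 nM preincubated with compounds 15 min at room temperature; reaction started with fluorescent substrate (50 nM final) and read kinetically at 0 and 10 min.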
FEN1 inh-1: blocks human flap endonuclease 1 | P39748 | Recombinant FEN1 flap cleavage, fluorescence, 15 min | Potency, µM (series often up to 114 µM), hits mostly inhibitors | 0.35% of 390,000 active; note: nearly all actives have a fitted effect of over 65% in size
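With each library titrated from low to high concentration, compounds met 10 nM FEN1 for 15 min at room temperature before 50 nM substrate was added; readings at 0 and 15 min fed four-parameter Hill curve fits.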
Pol kappa inh-1: DNA polymerase kappa (human) inhibition; Potency, µM (doses to about 107 µM), actives largely listed as inhibitors; Q9UBT6; 0.53% of 400,000 active; purified Pol kappa, fluorescent DNA synthesis assay, 10 min
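First, compounds were pin-transferred onto 10 nM Pol kappa. After 15 min at room temperature, substrate was added to 50 nM final. Fluorescence was then measured kinetically at 0 and 10 min.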
WRN helicase inh: inhibitors of human WRN helicase. Potency, µM (titrated, usually from 114 µM), usual class: inhibitors. AID 651768. 0.46% of 360,000 active. WRN helicase unwinding, fluorescent forked duplex, kinetic; note: nearly all actives have a fitted effect of over 55% in size
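Kinetic fluorescence helicase assay: unwinding of a quenched forked DNA duplex (100 nM final) with 2 mM ATP final raises red fluorescence (525/598 nm). Compounds sat 15 min at room temperature with 20 nM WRN beforehand.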
POLB inh: blocks human DNA polymerase beta activity. Potency, µM (doses to about 114 µM), usual class: inhibitors. 1.3% of 340,000 active. P06746. Pol beta primer extension/strand displacement, fluorescence kinetic. AID 485314
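Curves were derived by four-parameter Hill fits of normalized qHTS data. The kinetic fluorescent primer-extension read was taken at 0 and 10 min after 50 nM substrate, following a 15 min room-temperature preincubation of 10 nM enzyme with compounds.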
PGK validate: blocks T. brucei phosphoglycerate kinase. Potency, µM (doses to about 57.5 µM), actives largely listed as inhibitors. TbPGK coupled GAPDH assay, Kinase-Glo luminescence. shares compounds with Pol kappa inh-1. 79% of 500 active; note: nearly all actives have a fitted effect of over 65% in size
Pol iota confirm: Human Pol iota inhibitor confirmatory assay; shares compounds with Pol kappa inh-1; Pol iota primer extension, TAMRA/BHQ fluorescence; Potency, µM, most hits filed as inhibitors; 77% of 1,500 active; AID 720496
Pol kappa inh-2: confirmation of human DNA polymerase kappa inhibitors; shares compounds with Pol eta inh-1; purified Pol-kappa, fluorescent strand-displacement substrate; Potency, µM, actives largely listed as inhibitors; 76% of 920 active
Pol eta inh-2: confirmation of human DNA polymerase eta inhibitors | shares compounds with Pol eta inh-1 | 64% of 2,600 active | Potency, µM, hits mostly inhibitors | AID 720502 | Pol eta primer extension, TAMRA/BHQ fluorescence, 10 min
FEN1 inh-2: confirmation of human FEN1 inhibitors. shares compounds with FEN1 inh-1. FEN1 flap cleavage, TAMRA/BHQ2 fluorogenic DNA substrate. Potency, µM, usual class: inhibitors. 79% of 880 active. AID 720498; note: nearly all actives have a fitted effect of over 60% in size
A number is an active result; 0 = inactive; ? = inconclusive; - = no result given; ! = repeats disagree; [ ] = remark or other dose. Compounds with a hit are over-represented: about 2.4% of the library has one in this group of screens. Calls come from the whole dose curve; as a rule, active = well fitted curve in the direction sought with a large enough effect; inconclusive = small, poorly fitted or top-dose-only effect, or another doubt; inactive = no such curve, though single readings can be large; an effect the other way counts as inactive or inconclusive.

SMILES	POLI inh	Pol eta inh-1	FEN1 inh-1	Pol kappa inh-1	WRN helicase inh	POLB inh	Pol iota confirm	Pol eta inh-2	others
COc1cccc(-n2c(SCc3cc(=O)oc4cc(O)c(O)cc34)nc3ccccc3c2=O)c1	7.9µM	3.2µM	50µM	32µM	28µM	3.2µM	7.5	12	FEN1 inh-2=27
NC(CSC1(c2ccc(Cl)cc2)c2ccccc2-c2ccccc21)C(=O)O (stereo not drawn)	?	?	0	0	0[11.6 µM]	-	-	?
O=C(O)COc1ccccc1C=NNc1ccc([N+](=O)[O-])cc1S(=O)(=O)Nc1ccc(Cl)cc1	?	22µM	0	0	?	-	84	48	Pol kappa inh-2=?;FEN1 inh-2=76
Cc1c(Cl)cccc1NS(=O)(=O)c1ccc2c(c1)C1C=CCC1C(c1ccc(C(=O)O)cc1)N2 (stereo not drawn)	?	2µM	25µM	2.8µM	32µM	22µM	38	6.7	FEN1 inh-2=60
CC(=O)c1cccc(NC(=O)C(C)OC(=O)c2ccc(S(C)(=O)=O)c([N+](=O)[O-])c2)c1 (stereo not drawn)	0	-	0	0	-	-	-	-
Cn1cnnc1SCC(=O)Nc1sc2c(c1C(N)=O)CCC2	?	22.4µM	31.6µM	?	12.6µM	14.1µM	67	42.6	FEN1 inh-2=?
CCCCCOC(=O)Nc1nc(=O)n(C2O[C@H](C)[C@@H](O)[C@@H]2O)cc1F (stereo partly drawn)	-	-	-	0	-	-	-	-
CC(C)(C)n1ncc2c(=O)n(Cc3ccc(C#N)c(F)c3)cnc21	0	-	0	0	-	-	-	-
CC1OC(Oc2c(-c3cc(O)c(O)c(O)c3)oc3cc(O)cc(O)c3c2=O)C(O)C(O)C1O (stereo not drawn)	?	?	2.24µM	50.1µM	0[11.6 µM]	14.1µM	?	-	FEN1 inh-2=2.69
CC(CCC(C)[n+]1cccc(Br)c1)[n+]1cccc(Br)c1 (stereo not drawn)	?	-	0	0	-	-	-	-
O=C(O)c1ccc(-c2ccc(/C=C3\NC(=O)N(Cc4ccc(Cl)cc4)C3=O)o2)cc1	28µM	22µM	0	?	0[11.6 µM]	0	38	27
CC1(C)CC(N=c2cc(-c3ccccc3)oc3ccc(Cl)cc23)CC(C)(C)N1	?	?	28.2µM	?	0	3.98µM	18.9	-	FEN1 inh-2=19
COc1ccc(-c2nn(-c3ccccc3)cc2/C=C2/SC(=S)N(CCC(=O)O)C2=O)c(C)c1	?	32µM	?	?	0	32µM	75	?	FEN1 inh-2=67
COc1cc(Cl)c(C)cc1NC(=O)CSc1ncc(S(=O)(=O)c2ccc(C(C)(C)C)cc2)c(=O)[nH]1	?	10µM	?	?	-	10µM	21	30	PGK validate=21µM;FEN1 inh-2=48
CCCCCCc1cc2cc(-c3nnc(-c4cc(OC)c(OC)c(OC)c4)o3)c(=O)oc2cc1O	0	?	0	0	0	0	-	-
COc1ccc(/C=C/C(=O)NC(=S)Nc2cc([N+](=O)[O-])ccc2O)cc1OC	15.8µM	25.1µM	22.4µM	?	0[11.6 µM]	17.8µM	75.2	30.1	FEN1 inh-2=60.1
CN(C)c1ccc2cc(S(=O)(=O)O)cc(O)c2c1	?	10µM	50.1µM	31.6µM	?	-	?	19
COC(=O)C1=C[C@@H](C(=O)OC)[C@@H]2C3=C(C(=O)[C@@]2(C)NC(=O)c2ccccc2)[C@H](C)[C@@H]2C(=O)N(c4ccccc4)C(=O)[C@@H]2[C@@H]3C1	0	-	0	0	-	-	-	-
Oc1ccc2ccccc2c1C=NC12CN3CCN(CN(C3)C1)C2	20µM	20µM	0	0	?	0	?	?
COc1ccc(C(c2c(C)n(C)n(-c3ccccc3)c2=O)c2c(C)n(C)n(-c3ccccc3)c2=O)cc1OC	?	0	0	0	0	0	-	-
COc1ccc(CNC(=O)c2ccc(Cn3c(=O)c4cccn4c4cccnc43)cc2)c(OC)c1	0	0	0	0	-	0	-	-
O=[N+]([O-])c1ccc(-c2ccc(/C=N/c3c(-c4ccco4)nc4ccccn34)o2)cc1	0	0	0	0	0	0	-	-
NS(=O)(=O)c1ccc(N/N=C/c2ccc(O)c(O)c2O)c([N+](=O)[O-])c1	2.8µM	2.5µM	10µM	10µM	?	1.3µM	17	15	FEN1 inh-2=15
CCOC(=O)c1cccc(NC(=O)c2cc3cc4cc(OC)ccc4nc3s2)c1	0	?	?	0	-	?	?	?	Pol kappa inh-2=19
Cc1ccc([C@H]2C(C(=O)O)=CC[C@@H](c3ccc(C(C)C)cc3)N2S(=O)(=O)c2ccc(C)cc2)cc1	?	?	0	0	0	-	-	-
SMILES	POLI inh	Pol eta inh-1	FEN1 inh-1	Pol kappa inh-1	WRN helicase inh	POLB inh	Pol iota confirm	Pol eta inh-2	others
Cc1ccc(OCCC(=O)NNC(=O)c2nn(C)c(=O)c3ccccc23)cc1	0	0	0	0	0	-	-	-
Cn1c(N)c(C(=O)COC(=O)c2cc(-c3ccco3)nc3ccccc23)c(=O)n(C)c1=O	7.08µM	7.94µM	39.8µM	?	28.2µM	15.8µM	23.8	19	FEN1 inh-2=67.5
CN(C)c1ccc(/C=C/c2ccnc3c([N+](=O)[O-])cccc23)cc1	?	-	0	0	-	-	-	-
COc1ccc(-c2ccc(C3C4C=CCC(C)C4C(=O)N3Cc3ccccc3)c(F)c2)cc1C (stereo not drawn)	0	-	0	?	-	-	-	-
Oc1ccc(CNc2cccnc2)c2cccnc12	-	-	-	-	-	-	?	-	FEN1 inh-2=38
O=c1c2cc(O)c(O)cc2oc2cc(O)c(C3OC(CO)C(O)C(O)C3O)c(O)c12 (stereo not drawn)	?	8.9µM	0	4µM	0	-	15	19	Pol kappa inh-2=7.5;FEN1 inh-2=?
CC(NC1=CC(=O)c2cccnc2C1=O)C(O)c1ccccc1 (stereo not drawn)	4.5µM	16µM	?	0	?	-	19	24	FEN1 inh-2=?
O=C(C[n+]1cccc(Br)c1)c1cccc([N+](=O)[O-])c1	0	-	0	0	-	-	-	-
O=C(O)CCNc1cc(N2CCN(C(=O)c3ccco3)CC2)c2noc3c2c1C(=O)c1ccccc1-3	?	3.2µM	32µM	13µM	18µM	18µM	17	6.7	PGK validate=21µM;Pol kappa inh-2=?;FEN1 inh-2=30
CC1(C)OC(=O)C2(Cc3ccc(Cl)cc3N3CCCC32)C(=O)O1 (stereo not drawn)	0	-	0	0	-	-	-	-
O=C(COC(=O)c1ccc(O)cc1O)Nc1ncc(Cl)cc1Cl	0	?	0	0	0[11.6 µM]	-	-	?
COc1ccc(Cn2c(C)nc3c(c2=O)c2nc4ccccc4nc2n3Cc2ccco2)cc1	3.2µM	8.9µM	40µM	35µM	8.4µM	-	13	30	FEN1 inh-2=?
Nc1cccc2cc(S(=O)(=O)O)ccc12	3.98µM	3.98µM	8.91µM	10µM	?	-	75.2	26.9	Pol kappa inh-2=18.9;FEN1 inh-2=67.5
